The record followed here is article PMC7862700, “An all-to-all approach to the identification of sequence-specific readers for epigenetic DNA modifications on cytosine”.

Holding throughout (assay): DAPPL (digital affinity profiling via proximity ligation, sequencing); 10 mM Tris-HCl pH 7.5, 50 mM NaCl, 1 mM DTT, 4% glycerol, room temperature, 30 min; GST-TFs on glutathione beads, 16-mer random dsDNA library, 0.1% formaldehyde crosslink after washing; high values mean tight binding
Common to all, as to settings: protein: recombinant; tags: N-terminal GST; dsDNA, one strand shown

One test has as its target ELF4 (Homo sapiens, UniProt Q99607 1-663). In a few lines: (§1)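 Human transcription factors fused to GST were expressed in yeast, captured on glutathione beads, given DNA barcodes and pooled with a GST-only negative control. Pools were incubated with 200 nmole of a 16-mer random double-stranded DNA library in Tris/NaCl/DTT/glycerol buffer at room temperature for 30 min. They were then washed, crosslinked with 0.1% formaldehyde, proximity-ligated (BsaI/T4 ligase, 1 h, 37 °C), PCR-amplified and sequenced on an Illumina NextSeq500. Binding signal is each 6-mer's read frequency for a factor divided by its frequency for the GST control.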

For another test, the target named is T1, ELK4 (Homo sapiens, UniProt P28324-2 1-405).
T1 sequence: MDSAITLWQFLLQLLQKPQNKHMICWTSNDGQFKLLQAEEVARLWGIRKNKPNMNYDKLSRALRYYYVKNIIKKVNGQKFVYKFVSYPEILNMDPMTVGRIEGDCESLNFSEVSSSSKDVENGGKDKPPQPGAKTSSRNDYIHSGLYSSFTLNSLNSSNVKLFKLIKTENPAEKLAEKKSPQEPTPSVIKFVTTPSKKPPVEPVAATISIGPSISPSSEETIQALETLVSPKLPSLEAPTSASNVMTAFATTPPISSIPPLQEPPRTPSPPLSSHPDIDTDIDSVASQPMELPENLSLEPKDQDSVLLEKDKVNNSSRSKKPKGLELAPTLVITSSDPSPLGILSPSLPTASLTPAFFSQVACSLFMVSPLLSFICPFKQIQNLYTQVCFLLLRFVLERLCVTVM
In a few lines: as §1

Another test concerns the target T2, ETV2 (Homo sapiens, UniProt O00321 1-342).
T2 sequence: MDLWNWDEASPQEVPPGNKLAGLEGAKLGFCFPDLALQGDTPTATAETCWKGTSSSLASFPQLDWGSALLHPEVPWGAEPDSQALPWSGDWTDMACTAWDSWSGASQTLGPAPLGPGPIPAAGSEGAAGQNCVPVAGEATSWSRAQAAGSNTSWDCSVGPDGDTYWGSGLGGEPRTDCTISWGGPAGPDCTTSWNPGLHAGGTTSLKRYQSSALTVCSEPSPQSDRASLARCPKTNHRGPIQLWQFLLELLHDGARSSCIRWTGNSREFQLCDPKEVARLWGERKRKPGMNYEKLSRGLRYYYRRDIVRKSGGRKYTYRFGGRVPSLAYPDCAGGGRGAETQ
In a few lines:
as §1

The next test has as its target T3, ELF3 (Homo sapiens, UniProt P78545 1-371).
T3 sequence: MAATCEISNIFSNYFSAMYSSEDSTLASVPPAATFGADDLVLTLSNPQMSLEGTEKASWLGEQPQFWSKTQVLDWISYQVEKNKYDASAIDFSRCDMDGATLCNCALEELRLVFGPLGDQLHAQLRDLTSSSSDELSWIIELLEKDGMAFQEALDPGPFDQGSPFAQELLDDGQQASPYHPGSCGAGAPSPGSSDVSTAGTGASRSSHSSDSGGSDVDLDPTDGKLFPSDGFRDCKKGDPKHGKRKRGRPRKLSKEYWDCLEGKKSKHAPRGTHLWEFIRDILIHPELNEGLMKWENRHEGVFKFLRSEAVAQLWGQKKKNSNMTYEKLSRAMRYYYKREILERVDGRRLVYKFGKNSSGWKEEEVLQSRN
In a few lines:
as §1

For another test, the target named is ETV1 (Homo sapiens, UniProt P50549 1-477). In short, it runs like this:
as §1

In a further test the target is T4, ERF (Homo sapiens, UniProt P50548 1-548).
T4 sequence: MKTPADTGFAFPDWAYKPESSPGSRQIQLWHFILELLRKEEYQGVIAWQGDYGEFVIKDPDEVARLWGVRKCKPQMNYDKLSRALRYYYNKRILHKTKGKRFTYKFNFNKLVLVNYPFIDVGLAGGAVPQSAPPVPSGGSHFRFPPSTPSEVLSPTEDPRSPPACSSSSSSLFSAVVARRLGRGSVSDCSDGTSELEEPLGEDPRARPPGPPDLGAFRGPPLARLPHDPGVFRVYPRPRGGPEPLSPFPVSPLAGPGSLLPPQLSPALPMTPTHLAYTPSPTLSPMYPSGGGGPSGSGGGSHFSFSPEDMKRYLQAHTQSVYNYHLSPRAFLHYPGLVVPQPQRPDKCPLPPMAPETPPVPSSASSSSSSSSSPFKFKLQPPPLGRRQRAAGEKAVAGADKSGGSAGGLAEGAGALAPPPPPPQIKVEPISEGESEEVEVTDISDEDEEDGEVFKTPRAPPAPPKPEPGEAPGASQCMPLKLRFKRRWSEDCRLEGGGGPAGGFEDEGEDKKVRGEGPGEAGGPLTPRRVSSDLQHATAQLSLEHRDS
In short, it runs like this:
as §1

The next test addresses T5, ETV3L (Homo sapiens, UniProt Q6ZN32 1-361).
T5 sequence: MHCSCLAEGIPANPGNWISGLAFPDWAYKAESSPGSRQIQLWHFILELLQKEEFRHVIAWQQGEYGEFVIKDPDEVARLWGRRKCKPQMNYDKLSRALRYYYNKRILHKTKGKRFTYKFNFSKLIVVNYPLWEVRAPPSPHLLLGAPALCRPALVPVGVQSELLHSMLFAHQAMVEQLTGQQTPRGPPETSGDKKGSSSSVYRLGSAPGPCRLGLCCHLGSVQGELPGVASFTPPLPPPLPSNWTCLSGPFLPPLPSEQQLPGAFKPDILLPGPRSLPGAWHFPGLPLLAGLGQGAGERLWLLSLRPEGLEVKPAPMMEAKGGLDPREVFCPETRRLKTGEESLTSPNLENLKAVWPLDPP
In short, it runs like this: as §1

The next test addresses T6, ETV7 (Homo sapiens, UniProt Q9Y603 1-341).
T6 sequence: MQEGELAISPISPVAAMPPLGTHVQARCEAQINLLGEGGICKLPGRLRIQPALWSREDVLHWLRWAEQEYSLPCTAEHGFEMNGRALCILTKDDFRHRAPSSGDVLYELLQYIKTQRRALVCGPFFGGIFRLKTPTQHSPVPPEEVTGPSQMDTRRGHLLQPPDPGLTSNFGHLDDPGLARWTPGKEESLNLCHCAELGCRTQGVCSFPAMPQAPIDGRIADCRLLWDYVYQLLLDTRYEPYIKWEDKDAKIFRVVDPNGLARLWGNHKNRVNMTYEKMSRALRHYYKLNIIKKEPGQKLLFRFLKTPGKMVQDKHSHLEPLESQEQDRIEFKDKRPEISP
In short, it runs like this: as §1

A further test addresses T7, ETV3 (Homo sapiens, UniProt P41162-2 1-143).
T7 sequence: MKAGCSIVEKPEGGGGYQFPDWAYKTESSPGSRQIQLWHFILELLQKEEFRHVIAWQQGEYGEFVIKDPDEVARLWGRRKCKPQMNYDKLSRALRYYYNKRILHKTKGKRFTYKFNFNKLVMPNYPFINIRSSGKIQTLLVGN
In a few lines:
as §1

Another test deals with ETV6 (Homo sapiens, UniProt P41212 1-452). In a few lines: as §1
Chain of ETV6 (P41212 whole entry): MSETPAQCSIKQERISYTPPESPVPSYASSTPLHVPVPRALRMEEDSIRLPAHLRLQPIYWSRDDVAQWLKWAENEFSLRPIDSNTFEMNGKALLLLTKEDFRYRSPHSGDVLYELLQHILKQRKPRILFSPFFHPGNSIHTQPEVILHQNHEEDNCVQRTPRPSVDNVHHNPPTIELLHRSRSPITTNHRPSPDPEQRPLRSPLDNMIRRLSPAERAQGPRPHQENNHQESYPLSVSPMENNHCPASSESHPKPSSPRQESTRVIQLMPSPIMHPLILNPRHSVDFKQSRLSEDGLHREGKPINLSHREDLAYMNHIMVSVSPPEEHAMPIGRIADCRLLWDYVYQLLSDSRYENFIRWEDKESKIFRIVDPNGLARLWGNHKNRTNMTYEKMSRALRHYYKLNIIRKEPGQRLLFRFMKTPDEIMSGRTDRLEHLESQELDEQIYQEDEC

Chain of ETV1 (P50549 whole entry): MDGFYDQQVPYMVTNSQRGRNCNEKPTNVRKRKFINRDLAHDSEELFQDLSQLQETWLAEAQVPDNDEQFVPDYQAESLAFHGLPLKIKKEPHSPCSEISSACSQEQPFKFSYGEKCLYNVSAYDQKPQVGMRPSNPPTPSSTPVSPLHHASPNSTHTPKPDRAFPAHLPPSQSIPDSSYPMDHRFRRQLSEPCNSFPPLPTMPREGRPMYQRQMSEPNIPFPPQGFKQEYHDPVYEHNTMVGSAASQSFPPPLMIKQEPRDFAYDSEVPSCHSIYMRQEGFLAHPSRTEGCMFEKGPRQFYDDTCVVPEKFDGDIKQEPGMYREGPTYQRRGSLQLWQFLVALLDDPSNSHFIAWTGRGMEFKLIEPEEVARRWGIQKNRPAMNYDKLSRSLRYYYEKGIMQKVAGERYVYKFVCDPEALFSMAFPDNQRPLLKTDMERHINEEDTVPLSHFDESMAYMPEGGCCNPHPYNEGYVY
Chain of ELF4 (Q99607 whole entry, the tested form may be a part): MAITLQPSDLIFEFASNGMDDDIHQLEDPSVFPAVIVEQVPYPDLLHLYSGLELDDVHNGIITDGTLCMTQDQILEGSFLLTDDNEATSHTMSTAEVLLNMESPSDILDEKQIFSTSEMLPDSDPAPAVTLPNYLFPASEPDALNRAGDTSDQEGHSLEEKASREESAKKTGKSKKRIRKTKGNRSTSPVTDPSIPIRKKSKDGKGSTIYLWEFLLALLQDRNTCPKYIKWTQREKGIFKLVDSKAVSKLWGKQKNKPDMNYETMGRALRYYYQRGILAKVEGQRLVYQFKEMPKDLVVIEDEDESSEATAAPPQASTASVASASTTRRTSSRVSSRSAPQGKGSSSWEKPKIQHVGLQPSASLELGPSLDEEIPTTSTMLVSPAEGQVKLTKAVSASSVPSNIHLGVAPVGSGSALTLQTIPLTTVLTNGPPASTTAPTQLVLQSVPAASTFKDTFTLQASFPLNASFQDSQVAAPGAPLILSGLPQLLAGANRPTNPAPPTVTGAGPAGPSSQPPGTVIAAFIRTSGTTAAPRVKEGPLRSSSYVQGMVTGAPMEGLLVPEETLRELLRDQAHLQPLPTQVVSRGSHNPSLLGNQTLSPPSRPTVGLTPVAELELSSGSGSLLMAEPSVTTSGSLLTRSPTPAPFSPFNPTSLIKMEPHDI

In the case of CGTTGC, the binding signal in the test with ELF4 is 1.06 fold enrichment (6-mer frequency, TF over GST control); in the test with ELK4, 1.16 fold enrichment (6-mer frequency, TF over GST control); with ETV2, 1.12 fold enrichment (6-mer frequency, TF over GST control); with ELF3 it was 1.07 fold enrichment (6-mer frequency, TF over GST control); in the test with ETV1, 1.18 fold enrichment (6-mer frequency, TF over GST control); with ERF, 1.13 fold enrichment (6-mer frequency, TF over GST control). Further, the binding signal with ETV3L was 1.17 fold enrichment (6-mer frequency, TF over GST control); in the test with ETV7 it was 1.03 fold enrichment (6-mer frequency, TF over GST control); with ETV3, 1.16 fold enrichment (6-mer frequency, TF over GST control); with ETV6, 1.04 fold enrichment (6-mer frequency, TF over GST control).
